About 83,000 compounds went through this panel and 20% of them were active in at least one assay; those are over-represented in the sample as a whole.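 Percent growth is the endpoint: 0 to 100 indicates growth inhibition (40 means 60% inhibition), 0 means no net growth, and negative values indicate cell death.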 Values without a mark were called inactive. Activity calls are given as the source filed them. Rule for the calls: active = growth percent below 10; inactive = the rest.
Assays:
Test in all cases: NCI-60 one-dose screen, 48 h (100 = growth as untreated, 0 = no growth, -100 = all killed)
[1] = tested on: DU-145 prostate; conditions: 10 µM unless noted
[2] = tested on: K-562 leukemia; conditions: 10 µM unless noted
[3] = tested on: MALME-3M melanoma; conditions: 10 µM unless noted
[4] = tested on: SF-295 CNS; conditions: 10 µM unless noted
[5] = tested on: UACC-257 melanoma; conditions: 10 µM unless noted
[6] = tested on: UACC-62 melanoma; conditions: 10 µM unless noted
[7] = tested on: LOX IMVI melanoma; conditions: 10 µM unless noted
[8] = tested on: SK-MEL-2 melanoma; conditions: 10 µM unless noted
[9] = tested on: A498 renal; conditions: 10 µM unless noted
[10] = tested on: HL-60(TB) leukemia; conditions: 10 µM unless noted
[11] = tested on: CCRF-CEM leukemia; conditions: 10 µM unless noted
[12] = tested on: SR leukemia; conditions: 10 µM
[13] = tested on: OVCAR-4 ovarian; conditions: 10 µM unless noted
[14] = tested on: IGROV1 ovarian; conditions: 10 µM
[15] = tested on: OVCAR-3 ovarian; conditions: 10 µM unless noted
[16] = tested on: BT-549 breast; conditions: 10 µM
[17] = tested on: HCC-2998 colon; conditions: 10 µM unless noted
[18] = tested on: RXF 393 renal; conditions: 10 µM unless noted
[19] = tested on: M14 melanoma; conditions: 10 µM unless noted
[20] = tested on: SK-MEL-5 melanoma; conditions: 10 µM unless noted

Row | SMILES | growth [1] [%] | growth [2] [%] | growth [3] [%] | growth [4] | growth [5] [%] | growth [6] [%] | growth [7] | growth [8] [%] | growth [9] [%] | growth [10] [%] | growth [11] [%] | growth [12] | growth [13] [%] | growth [14] [%] | growth [15] [%] | growth [16] [%] | growth [17] [%] | growth [18] [%] | growth [19] [%] | growth [20] [%]
1 | CCCCn1cc(C(=O)/C(C#N)=C/c2cc3ccccc3nc2Cl)c2cc(OC)ccc21 | 104 | 47.5 | 88.6 | 95.9% | 98.5 | 81.4 | 74% | 115 | 94.8 | 88.7 | 33.4 | -12% (active) | 95.5 | 61.2 | 78.6 | 91.7 | 96.8 | – | – | –
2 | CC(=O)C1CCC2C3CC=C4CC(OC(=O)Cc5ccc(N(CCCl)CCCl)cc5)CCC4(C)C3CCC12C (stereo not given) | 86 | – | 109 | 108% | 116 | 91.4 | – | 106 | 105 | 101 | 64.5 | 52.7% | 99.4 | 97.3 | 99.6 | 92 | 93.7 | 108 | 97.4 | 94.5
3 | COC1=CC(=O)OC(CCc2ccc3c(c2)OCO3)C1 (stereo not given) | 122 | 122 | 136 | 116% | 97.8 | – | 98.5% | 97.4 | 101 | 113 | 85.4 | 122% | 106 | 116 | 122 | 92.5 | 132 | 70.2 | – | 102
4 | CC1(C)CC2(CC(C)(C)c3cc(O)c(O)cc32)c2cc(O)c(O)cc21 | 98.8 | – | 101 | 96.1% | 109 | 83.3 | 94.8% | 110 | 99.4 | 104 | 84.5 | 70.3% | 82 | 98.4 | 88.9 | 111 | 102 | 85.8 | – | 92.5
5 | CC1(C)N=C(N)N=C(N)N1c1ccc(CCCCc2ccc(S(=O)(=O)F)cc2)c(Cl)c1 | 30.6 | 13.1 | 44.3 | 3.69% (active) | 30.9 | 18.3 | 8.78% (active) | 30.6 | 37.3 | 19.2 | 11.5 | 33.4% | 80.4 | 29.1 | – | 46.2 | 35.5 | 43.1 | 24.3 | 16.6

Source: PubChem BioAssay (NCI)
